Where “and” joins values, the source holds several entries; their conditions need not be identical. Equal entries are not always repeated. Inconclusive results are not listed. Calls of active or inactive are those of the source. Unless noted, the call rests on the fitted dose curve; in most records, active means well fitted curve in the direction sought with a large enough effect; inconclusive means small, poorly fitted or top-dose-only effect, or another doubt; inactive means no such curve, though single readings can be large; an effect the other way counts as inactive or inconclusive.
Target: Cytochrome P450 2C9 (Homo sapiens) (UniProt P11712)
Sequence (P11712 whole entry, looked up): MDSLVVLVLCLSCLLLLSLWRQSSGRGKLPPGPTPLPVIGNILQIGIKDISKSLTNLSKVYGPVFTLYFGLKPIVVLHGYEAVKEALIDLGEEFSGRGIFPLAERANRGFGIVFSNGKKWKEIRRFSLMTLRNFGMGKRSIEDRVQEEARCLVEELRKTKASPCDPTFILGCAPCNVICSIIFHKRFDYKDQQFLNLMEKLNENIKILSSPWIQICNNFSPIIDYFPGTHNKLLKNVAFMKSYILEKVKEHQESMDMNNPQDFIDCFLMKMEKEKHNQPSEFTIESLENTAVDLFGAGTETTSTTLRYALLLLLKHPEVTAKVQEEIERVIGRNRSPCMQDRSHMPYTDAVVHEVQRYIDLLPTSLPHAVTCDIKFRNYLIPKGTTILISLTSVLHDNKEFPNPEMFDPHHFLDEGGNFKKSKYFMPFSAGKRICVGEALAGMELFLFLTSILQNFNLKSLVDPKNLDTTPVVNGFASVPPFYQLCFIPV
Experiment: Cytochrome P450 family 2 subfamily C member 9 (CYP2C9) small molecule antagonists: luciferase biochemical (cell-free) qHTS assay (AID 1645842; active means well fitted curve in the direction sought with a large enough effect in the repeat runs; an effect the other way counts as inactive or inconclusive; further: nearly all actives have a fitted effect of over 55% in size)
Details: P450-Glo CYP2C9 enzyme assay, luciferin luminescence; series mostly up to 57.4 µM; activity change, negative = inhibition: at the top concentration
Method in brief: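 Luminescence, after 20 min with luciferin detection reagent, reflected CYP2C9 turnover during a 1 h NADPH-driven reaction at 37C. Enzyme-substrate mix contained 0.4% bovine serum albumin and was preincubated with compound 10 min at room temperature.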
On the % scale 0 is the no-effect control and ±100 the full control effect; potency means the concentration at half of the fitted maximal effect.

SMILES | activity change, negative = inhibition | Potency
CC(C)=CCC/C(C)=C/CC/C(C)=C/CCC(=O)OC/C=C(\C)CCC=C(C)C | 1.11% (inactive) | –
O=C(O)CCCC[C@@H]1SC[C@@H]2NC(=O)N[C@@H]21 | 1.11% (inactive) | –
O=C(Oc1ccccc1)c1cccc(C(=O)Oc2ccccc2)c1 | – | 6.48 µM (active)

System: not listed separately
Experiment: Primary qHTS for inhibitors of nuclear receptor binding SET domain protein 2 (NSD2) in an isogenic RCH-ACV NSD2 p.E1099K mutant (9B) (AID 1645876); further: nearly all actives have a fitted effect of over 70% in size
Details: RCH-ACV NSD2 E1099K (9B) viability, CellTiter-Glo, 72 h; series mostly up to 44.9 µM; activity change, negative = viability loss: at the top concentration

SMILES | activity change, negative = viability loss | outcome | Potency
CC(=O)O[C@@H]1CC2C3CCc4cc(OC(=O)c5ccccc5)ccc4C3CCC2(C)[C@H]1OC(C)=O (stereo not given in full) | 6.79% (inactive) | – | –
CN1C(CSCC(F)(F)F)Nc2cc(Cl)c(S(N)(=O)=O)cc2S1(=O)=O (stereo not given) | -15.1% (inactive) | – | –
O=C(O)c1ccc(OCCN2CCCCC2)cc1 | – | inactive | –
CC(=O)OC[C@H]1O[C@@H](OC(C)=O)[C@H](OC(C)=O)[C@@H]1OC(C)=O | 4.87% (inactive) | – | –
Cc1[nH]cnc1-c1ccc(Cl)cc1 | -0.676% (inactive) | – | –
O=P(O)(O)OCC(O)CO (stereo not given) | – | inactive | –
CN(C)CCCOC1(Cc2ccccc2)CCCCCC1 | -8.74% (inactive) | – | –
Cc1ccc(C(C)OC(=O)C2(C)CCC(C(=O)O)C2(C)C)cc1 (stereo not given) | -13.2% (inactive) | – | –
COC(=O)CCCCC(CCSS/C(CCO)=C(\C)N(C=O)Cc1cnc(C)nc1N)SC(C)=O (stereo not given) | -5.89% (inactive) | – | –
N#C/C(=C1/SC[C@@H](c2ccc(Cl)cc2Cl)S1)n1ccnc1 | – | – | 13.3 µM (active)
Cc1cnc(NS(=O)(=O)c2ccc(N)cc2)nc1 | 7.45% (inactive) | – | –
CCO[C@H](Cc1ccc(OCCc2ccc(OS(C)(=O)=O)cc2)cc1)C(=O)O | 5.51% (inactive) | – | –
OC[C@]1(O)OC[C@@H](O)[C@H](O)[C@@H]1O | – | inactive | –
CO/N=C(\C(=O)O)c1csc(NC(=O)CCl)n1 | – | inactive | –
CN(C)CCN1CCN(c2cccc(Cl)c2)C1=O | 7.04% (inactive) | – | –
CC(=O)c1ccc(O)c(C(N)=O)c1 | -7.61% (inactive) | – | –
CN1C(=O)c2ccccc2C1=O | 8.95% [at 91.9 µM] (inactive) | – | –
C=CCOc1cc(Cl)ccc1C(=O)NCCN(CC)CC | -17.2% (inactive) | – | –

SMILES | activity change, negative = viability loss | outcome | Potency
CCN(CC)CC(=O)Oc1ccc(NC(C)=O)cc1 | – | inactive | –
CCC(C(=O)OCCN1CCOC(c2ccccc2)C1C)c1ccccc1 (stereo not given) | -12.3% (inactive) | – | –
CCn1ccc(NS(=O)(=O)c2ccc(N)cc2)nc1=O | -2.94% (inactive) | – | –
COC(=O)c1cc(S(N)(=O)=O)ccc1OC | 0.891% (inactive) | – | –
CCCCOC(=O)CCCCCCCCC(=O)OCCCC | – | inactive | –
O=C1CC[C@H](C(=O)N2CCCCC2)N1 | 2.28% (inactive) | – | –
CCCC(=O)OCOC(=O)C1=C(C)NC(C)=C(C(=O)OC)C1c1cccc(Cl)c1Cl (stereo not given) | -16.1% (inactive) | – | –
CCOC(=O)Oc1ccc(CCNC(=O)[C@H](CCSC)NC(C)=O)cc1OC(=O)OCC | 3.73% (inactive) | – | –
NC(=O)COCCN1CCN(C(c2ccccc2)c2ccc(Cl)cc2)CC1 (stereo not given) | -5.44% (inactive) | – | –
Nc1ncnc2c1ncn2Cc1c(F)cccc1Cl | -1.44% (inactive) | – | –
O=c1[nH]c(=O)n([C@H]2O[C@H](CO)[C@@H](O)[C@@H]2O)cc1/C=C\Br | – | inactive | –
CCOC(=O)C(O)c1ccccc1 (stereo not given) | -6.2% (inactive) | – | –
CCOc1ccccc1OCC1CNCCO1 (stereo not given) | – | inactive | –
C1=CC2C3C=CC(C3)C2C1 (stereo not given) | -4.14% [at 91.9 µM] (inactive) | – | –
CC(C)=CCC/C(C)=C/CC/C(C)=C/CCC(=O)OC/C=C(\C)CCC=C(C)C | 8.73% (inactive) | – | –
O=C(O)CCCC[C@@H]1SC[C@@H]2NC(=O)N[C@@H]21 | 6.84% (inactive) | – | –
O=C(Oc1ccccc1)c1cccc(C(=O)Oc2ccccc2)c1 | 7% [at 91.9 µM] (inactive) | – | –

System: not listed separately
Experiment: Primary qHTS for inhibitors of nuclear receptor binding SET domain protein 2 (NSD2) in an RCH-ACV wild type WT cells (2C) (AID 1645877); further: nearly all actives have a fitted effect of over 70% in size
Details: RCH-ACV (leukaemia line) NSD2 WT (2C) viability, CellTiter-Glo, 72 h; series mostly up to 44.9 µM; activity change, negative = cell killing: at the top concentration

SMILES | activity change, negative = cell killing | Potency | outcome
CC(=O)O[C@@H]1CC2C3CCc4cc(OC(=O)c5ccccc5)ccc4C3CCC2(C)[C@H]1OC(C)=O (stereo not given in full) | -2.68% (inactive) | – | –
CN1C(CSCC(F)(F)F)Nc2cc(Cl)c(S(N)(=O)=O)cc2S1(=O)=O (stereo not given) | -16.1% (inactive) | – | –
O=C(O)c1ccc(OCCN2CCCCC2)cc1 | 5.23% (inactive) | – | –
CC(=O)OC[C@H]1O[C@@H](OC(C)=O)[C@H](OC(C)=O)[C@@H]1OC(C)=O | 6.73% (inactive) | – | –
CC(=O)OCC(=O)[C@@]1(O)[C@H](OC(C)=O)C[C@H]2[C@@H]3CCC4=CC(=O)C=C[C@]4(C)[C@@]3(F)[C@@H](O)C[C@@]21C | – | 59.6 nM (active) | –
Cc1[nH]cnc1-c1ccc(Cl)cc1 | -10.9% (inactive) | – | –
O=P(O)(O)OCC(O)CO (stereo not given) | -5.51% (inactive) | – | –
CN(C)CCCOC1(Cc2ccccc2)CCCCCC1 | -19.4% (inactive) | – | –
Cc1ccc(C(C)OC(=O)C2(C)CCC(C(=O)O)C2(C)C)cc1 (stereo not given) | 4.48% (inactive) | – | –
COC(=O)CCCCC(CCSS/C(CCO)=C(\C)N(C=O)Cc1cnc(C)nc1N)SC(C)=O (stereo not given) | -4.07% (inactive) | – | –
N#C/C(=C1/SC[C@@H](c2ccc(Cl)cc2Cl)S1)n1ccnc1 | – | 11900 nM (active) | –
Cc1cnc(NS(=O)(=O)c2ccc(N)cc2)nc1 | -1.33% (inactive) | – | –
CCO[C@H](Cc1ccc(OCCc2ccc(OS(C)(=O)=O)cc2)cc1)C(=O)O | -4.82% (inactive) | – | –
OC[C@]1(O)OC[C@@H](O)[C@H](O)[C@@H]1O | -5.87% (inactive) | – | –
CO/N=C(\C(=O)O)c1csc(NC(=O)CCl)n1 | – | – | inactive
CN(C)CCN1CCN(c2cccc(Cl)c2)C1=O | 9.66% (inactive) | – | –
CC(=O)c1ccc(O)c(C(N)=O)c1 | – | – | inactive
CN1C(=O)c2ccccc2C1=O | 1.1% [at 91.9 µM] (inactive) | – | –
C=CCOc1cc(Cl)ccc1C(=O)NCCN(CC)CC | -1.36% (inactive) | – | –

SMILES | activity change, negative = cell killing | Potency | outcome
CCN(CC)CC(=O)Oc1ccc(NC(C)=O)cc1 | – | – | inactive
CCC(C(=O)OCCN1CCOC(c2ccccc2)C1C)c1ccccc1 (stereo not given) | -2.15% (inactive) | – | –
CCn1ccc(NS(=O)(=O)c2ccc(N)cc2)nc1=O | 7.83% (inactive) | – | –
COC(=O)c1cc(S(N)(=O)=O)ccc1OC | – | – | inactive
CCCCOC(=O)CCCCCCCCC(=O)OCCCC | -3.4% (inactive) | – | –
O=C1CC[C@H](C(=O)N2CCCCC2)N1 | – | – | inactive
CCCC(=O)OCOC(=O)C1=C(C)NC(C)=C(C(=O)OC)C1c1cccc(Cl)c1Cl (stereo not given) | -15.4% (inactive) | – | –
CC1(C)O[C@@H]2C[C@H]3[C@@H]4C[C@H](F)C5=CC(=O)C=C[C@]5(C)[C@@]4(F)[C@@H](O)C[C@]3(C)[C@]2(C(=O)CO)O1 | – | 0.8 nM (active) and 5.9 nM (active) | –
CCOC(=O)Oc1ccc(CCNC(=O)[C@H](CCSC)NC(C)=O)cc1OC(=O)OCC | -13.2% (inactive) | – | –
NC(=O)COCCN1CCN(C(c2ccccc2)c2ccc(Cl)cc2)CC1 (stereo not given) | -10.5% (inactive) | – | –
Nc1ncnc2c1ncn2Cc1c(F)cccc1Cl | -4.21% (inactive) | – | –
O=c1[nH]c(=O)n([C@H]2O[C@H](CO)[C@@H](O)[C@@H]2O)cc1/C=C\Br | – | – | inactive
CCOC(=O)C(O)c1ccccc1 (stereo not given) | – | – | inactive
CCOc1ccccc1OCC1CNCCO1 (stereo not given) | 3.57% (inactive) | – | –
C1=CC2C3C=CC(C3)C2C1 (stereo not given) | – | – | inactive [at 91.9 µM]
CC(C)=CCC/C(C)=C/CC/C(C)=C/CCC(=O)OC/C=C(\C)CCC=C(C)C | – | – | inactive
O=C(O)CCCC[C@@H]1SC[C@@H]2NC(=O)N[C@@H]21 | 5.54% (inactive) | – | –
O=C(Oc1ccccc1)c1cccc(C(=O)Oc2ccccc2)c1 | -16.7% [at 91.9 µM] (inactive) | – | –
